# LEDGF integ inh: blocks HIV-1 LEDGF/p75-dependent DNA integration | inhibition, % at 3.7 µM | TR-FRET IN-LEDGF/p75 DNA integration, Eu/Cy5 | 370,000 compounds, 0.64% hits | AID 743269;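 active = inhibition above the screen-wide mean plus 3 SD, cut at about 13% in these data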;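 note: signal is the Cy5 over europium emission ratio at 671 and 618 nm; 0% = plate median of compound wells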
# Rin1 Abl inh: inhibitors of human Rin1-Abl protein interaction; AID 588664; TR-FRET Rin1/Abl binding, biochemical; 360,000 compounds, 0.4% hits; P00519+Q13671; inhibition, % at 7.35 µM; in the data active = inhibition above about 5%, passing the limit was not always enough
# Neddylation inh: cullin neddylation inhibition; TR-FRET cullin neddylation, biochemical; 360,000 compounds, 0.58% hits; AID 651699; calls only at 25 µM; P61081+Q13564; in the data active = inhibition above about 36%
# KLK7 zymogen act: proKLK7 (human) activation, primary screen; purified proKLK7, EDANS-DABCYL substrate fluorescence; 100% is mature enzyme control, 0% vehicle; P49862; AID 652039; 370,000 compounds, 0.9% hits; activation, % at 7 µM;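 active = activation above the mean of all tested compounds plus 3 SD, computed per campaign excluding outliers beyond control limits, cut at about 13% in these data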
# UHRF1 binding: blocks human UHRF1 binding to methylated DNA; UHRF1 binding to methylated oligo, TR-FRET; inhibition, % at 4.4 µM; 370,000 compounds, 0.75% hits; AID 687016; in the data active = inhibition above about 21%;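 note: UHRF1 SRA domain binding a hemimethylated CpG hairpin DNA probe; 0% = median of test compound wells and 100% = reference inhibitor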
# MBD2 inh: inhibitors of human MBD2 binding to methylated oligonucleotide. TR-FRET. 370,000 compounds, 0.31% hits. Q9UBB5. inhibition, % at 4.4 µM; in the data active = inhibition above about 13%
# IN multimer up: activates HIV-1 integrase multimerization in LEDGF counter-screen | activation, % at 7.7 µM | 2,000 compounds, 17% hits | shares compounds with LEDGF integ inh | AID 1053131 | TR-FRET HIV-1 integrase multimerization, biochemical; in the data active = activation above about 8.9%
# TR-FRET interf: TR-FRET optical interference, LEDGF/p75 integration counter-screen; shares compounds with LEDGF integ inh; TR-FRET optical interference counterscreen, HIV-1 IN multimerization; inhibition, % at 7.7 µM; 2,000 tested, under 10 active;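 active = inhibition above the mean over all tested compounds plus 3 SD, which no compound reached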;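 note: 0% = integrase with antibodies and DMSO and 100% = antibodies without integrase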
# IN-LEDGF confirm: confirmation of HIV-1 LEDGF/p75-dependent integration inhibitors; inhibition, % at 3.7 µM; TR-FRET LEDGF/p75-dependent HIV-1 integration, biochemical; 2,000 compounds, 36% hits; shares compounds with LEDGF integ inh; in the data active = inhibition above about 14%
# The depositor's hits bear a star; i = inactive; . = no result shown. Sampled rows, rich in hits. Any-hit rate of the full collection: about 3.1%.
SMILES,LEDGF integ inh,Rin1 Abl inh,Neddylation inh,KLK7 zymogen act,UHRF1 binding,MBD2 inh,IN multimer up,TR-FRET interf,IN-LEDGF confirm
O=C1NC(=O)N(c2ccccc2)C(=O)/C1=C/c1ccc(Sc2ccccc2)o1,.,-3.5,i,.,.,.,.,.,.
CCCCn1c(NC(=O)c2ccco2)c(C(=O)OCC)c2nc3ccccc3nc21,30.5*,4.4,.,-5.0,17.3,10.4,-1.5,5.5,61.6*
Cc1ccc(S(=O)(=O)NCCC(=O)Nc2ccc(Cl)cc2C(=O)c2ccccc2)cc1,27.6*,-4.7,i,0.8,-0.2,-2.2,1.2,-5.8,-2.1
O=C(NC(Cc1ccccc1)P(=O)(O)Oc1ccccc1)OCc1ccccc1 (stereo unspecified),6.5,.,.,0.5,-2.6,-4.9,.,.,.
Cc1ccc(CN2CCCC(C(=O)c3sccc3C)C2)o1 (stereo unspecified),0.9,2.3,i,0.5,0.8,0.1,.,.,.
COc1c2c(cc3c1OCO3)CCN(C)C2,-1.3,-2.0,i,-0.3,1.2,4.3,.,.,.
O=P(O)(O)Oc1ccccc1P(=O)(c1ccccc1)c1ccccc1,2.9,0.5,i,-0.2,0.6,-1.2,.,.,.
CCOc1ccc(C2C(C#N)=C(N)Oc3c2c(=O)oc2ccccc32)cc1 (stereo unspecified),2.3,2.1,i,0.7,0.7,0.0,.,.,.
CCCCn1nnnc1C(CCc1ccccc1)N1CCC(n2c(=O)[nH]c3ccccc32)CC1 (stereo unspecified),20.4*,5.5,i,0.1,1.4,7.8,-0.1,0.3,-2.5
CCCCn1c(NS(=O)(=O)c2ccc(C)cc2)c(C(=O)OCC)c2nc3ccccc3nc21,32.5*,1.6,.,-2.4,13.2,-0.4,1.1,-3.9,10.5
CCCCn1c(N)c(C(=O)OCC2CCCO2)c2nc3ccccc3nc21 (stereo unspecified),.,-4.4,.,.,.,.,.,.,.
O=c1[nH]c(=O)n(Cc2ccco2)c(O)c1/C=N/N1CCCCC1,22.6*,-1.8,i,0.1,5.9,-3.9,-1.9,6.8,9.3
COC(=O)C1=C(c2ccc(-c3ccccc3)c(F)c2)C[C@@H]2CC[C@H]1N2C(=O)NCCOc1ccc(OC)cc1,14.9*,0.9,i,0.7,6.6,-6.9,-2.2,7.8,-5.8
Clc1ccc(OCC#CCN2CCOCC2)cc1,23.9*,3.5,i,0.1,-1.7,1.4,-0.1,0.5,2.6
